# ERK EGF inh: blocks ERK signaling stimulated by EGF; HEK293-V1b, EGF-stimulated phospho-ERK AlphaScreen; Potency, µM (highest dose often 11.5 µM), without a hit: at the highest dose activity change, negative = inhibition, usual class: inhibitors; 130,000 tested, 0.41% active; AID 1454; active means well fitted inhibition curve with a large enough effect;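 further: plate controls were stimulated vehicle wells for no effect and unstimulated vehicle basal for full effect; nearly all actives have a fitted effect of over 55% in size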
#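 Homogeneous cell-based phospho-ERK assay: HEK293/V1b cells in 1% FBS, compound 30 min then EGF 5 min, AlphaScreen luminescence. Activity normalized between DMSO and 25 nM EGF controls; AC50 from Hill modelling.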
# * hit, by the source's call; [ ] = remark or other dose. The sample as a whole holds a higher share of hits than the screen did. Potency means the concentration at half of the fitted maximal effect.
SMILES,ERK EGF inh
Cc1nc(-c2ccccc2)sc1C1(C)CC(c2ccc(OC(F)(F)F)cc2)=NO1 (stereo not drawn),12%[57.5 µM]
O=c1ccc2[n+]([O-])c3ccc(O)cc3oc-2c1,16µM*
Cc1cc(=O)n2[nH]c(N)c(N=Nc3ccccc3)c2n1,6%
COc1ccc(CCN=C(N)NS(=O)(=O)c2ccc3ccccc3c2)cc1,-1%
O=C(NCCc1cn2ccccc2n1)c1cc(COc2ccc3ncccc3c2)on1,28µM*
C=C(C)CN(CC)C(=O)CSc1nc(O)cc(=O)n1C1CCCC1,-19%
CCCCC/C=C\C/C=C\C/C=C\CCCCCCC(=O)NC(C)C(=O)O (stereo not drawn),-12%
CCc1c(C)nc2ncnn2c1NC1CCCc2ccccc21 (stereo not drawn),5%
COC(=O)/C(=C\C(=O)c1ccc([N+](=O)[O-])cc1)Nc1ccc(OC)cc1,13µM*
O=c1cc(-c2ccc(O)c(O)c2)oc2cc(O)cc(O)c12,-5%
O=[N+]([O-])c1cc(C(F)(F)F)cc([N+](=O)[O-])c1NN=C1CCCCC1,18µM*
CC1(C)CCC2(C(=O)O)CC[C@]3(C)C(=CCC4[C@]5(C)CCC(O)C(C)(C)C5C(O)C[C@]43C)C2C1 (stereo partly drawn),-15%
CN(C)S(=O)(=O)c1ccc(C(=O)OCC(=O)NCc2ccco2)cc1,37%
O=c1cnc2cnc(OCc3ccccc3)nc2n1Cc1ccc(F)cc1,-3%
O=C(Nc1ccc(OC(F)(F)F)cc1)c1ccc(-n2cncn2)nc1,-10%
Cc1nc(N2CCOCC2)c2nc(-c3ccccc3)n(CCN3CCCC3)c2n1,-4%
Cc1cc(N)c2ccccc2n1,2%
O=C1C(NS(=O)(=O)c2cccs2)=C(N2CCN(Cc3ccccc3)CC2)C(=O)c2ccccc21,16µM*
CC1(C)OC2CC3C4CC(F)C5=CC(=O)CC[C@@]5(C)C4C(O)C[C@@]3(C)[C@]2(C(=O)CO)O1 (stereo partly drawn),-8%
O=C1Nc2ccccc2S/C1=C/c1cccs1,-1%[57.5 µM]
CC(=O)NC(=S)Nc1ccccc1N1CCN(C(=O)c2ccccc2)CC1,32µM*
O=C(c1cc([N+](=O)[O-])cc([N+](=O)[O-])c1)N(c1ccccn1)c1ccccn1,-2%
O=C(N/N=C/c1cn(-c2ccccc2)nc1-c1cccnc1)c1cccnc1,-2%
CC1=NN(c2ccccc2)C(=O)/C1=C\C=C1/N(C)c2ccccc2C1(C)C,13µM*
CC(C)C(=O)NC(=S)Nc1ccccc1N1CCN(C(=O)c2ccccc2)CC1,-4%
SMILES,ERK EGF inh
Nc1ccccc1SSc1ccccc1N,27%[57.5 µM]
c1cncc(-c2ccc3ncnc(N4CCNCC4)c3c2)c1,25%
CCOC(=O)C1CCN(c2nc3c(C)cccn3c(=O)c2/C=C(\C#N)S(=O)(=O)c2ccccc2)CC1,4%[57.5 µM]
CCCCCCN1C=C/C(=C\C=C(C#N)C#N)c2ccccc21,14µM*
CC[n+]1c(/C=C/c2ccc(N(C)C)cc2)ccc2ccccc21,3%
O=C(c1ccco1)N1CCC2(CCN(Cc3ccccc3)CC2)CC1,3%
CN1CCC2(CC1)CCN(C(=O)c1ccncc1)CC2,-5%
CN(C)S(=O)(=O)c1cccc(C(=O)Nc2ccc(S(=O)(=O)N3CCCC3)cc2)c1,-9%
CCN1/C(=C/C(C)=C/c2sc3ccccc3[n+]2CC)Sc2ccccc21,18µM*
O=C(O)CCC/C=C\CC1C2CCC(O2)C1CNNC(=O)Nc1ccccc1 (stereo not drawn),-11%
C[C@@]12C=CC(=O)C=C1CC[C@H]1[C@H]3CC[C@](O)(C(=O)CO)[C@]3(C)CC(=O)[C@@H]12,-1%[25.7 µM]
CCc1cccc2c(-c3ccccc3)c3c(nc12)OCC3,-2%
COCC(=O)N1CCC2(CC1)CN(c1ccc(-c3ccccc3)cc1)C2,-4%
NC(=O)COC(=O)c1cccc2c1-c1ccccc1C2=O,-9%
CC(=O)N1CCC2(CC1)CN(Cc1ccc(C#N)cc1)C2,-4%
COc1ccc(-c2nn(-c3ccccc3)cc2/C=N/N=C(N)N)cc1OC,25µM*
Nc1nc(Cl)nc2c1ncn2[C@@H]1O[C@H](COP(=O)(O)OP(=O)(O)OP(=O)(O)O)[C@H](O)[C@H]1O,5%
O=C1C(Nc2ccc(O)cc2)=C/C(=N/S(=O)(=O)c2cccs2)c2ccccc21,18µM*
O=C1C=C(O)c2cccc(O)c2C1=O,-16%[57.5 µM]
OCC1OC([S-])[C@H](O)C(O)C1O.[Au+] (stereo partly drawn),-14%
Oc1ccc2ccccc2c1N=Nc1ccccc1F,14µM*
C[C@@H](NC(=O)c1nc[nH]c1C(=O)N[C@@H](Cc1ccccc1)C(=O)OCc1ccccc1)c1ccccc1,10%[57.5 µM]
COc1ccc(C(=S)N2CCN(c3cccc(Cl)c3)CC2)cc1,-4%[57.5 µM]
O=C1C(Nc2ccccc2)=C(NS(=O)(=O)c2ccccc2)C(=O)c2ccccc21,3%
CN(C)Cc1ccccc1-c1ccc2ncnc(NCc3ccccc3)c2c1,16%
SMILES,ERK EGF inh
CCCC1/C(=N/O)CC(c2ccccc2)NC1c1ccccc1 (stereo not drawn),35µM*
Cc1ccc(CN2CCN(C(=O)c3ccco3)CC2)cc1,-2%
N#Cc1ccccc1-c1cncnc1NCc1cccnc1,21%
CC(C)CC1=NN2C(=N)/C(=C\c3coc4ccccc4c3=O)C(=O)N=C2S1,7%
CCNC1=C(Cl)C(=O)c2ccccc2C1=O,15%[57.5 µM]
Cc1csc2ncnc(N3CCN(C(=O)Nc4ccc(OC(F)(F)F)cc4)CC3)c12,28µM*
CCOC(=O)Cc1csc(NC(=O)/C=C/c2ccc(Br)o2)n1,35µM*
CC(=O)Oc1ccc2c(c1C(C)C)CCC1C(C)(C)CCC[C@@]21C (stereo partly drawn),7%
C=CC[n+]1c(/C=C2\C=Cc3cc(C)ccc3N2CC)ccc2ccccc21,22µM*
O=c1cc(-c2ccc(O)cc2)oc2cc(O)ccc12,-6%
CCCONC(=O)Nc1ccccc1[N+](=O)[O-],4%
O=c1cc(-c2ccccc2Cl)oc2cccc(O)c12,-3%
COc1ccccc1NC1=C(Cl)C(=O)N(c2ccccc2)C1=O,4%
Cc1cc(C(=O)Nc2ccc(C)c(S(=O)(=O)N3CCOCC3)c2)c(C)o1,-7%
COc1cc(OC)cc(C(=O)NNc2nc3cc4c(cc3s2)OCO4)c1,0%
COc1ccccc1CN1CC[C@@]2(CCCN(S(=O)(=O)c3ccccc3)C2)C1,-6%
CCC1=C2CC[C@H]3C(=O)N(CC(=O)OC)C(=O)[C@H]3[C@H]2[C@@]2(C)C(=O)N(Cc3ccccc3)C(=O)N2C1=O,-1%
N#Cc1ccc(CN2CCCC3(CCN(S(=O)(=O)c4ccccc4)CC3)C2)cc1,7%
CC(=O)c1cccc(NC(=O)c2csc3c2CCCCC3)c1,-13%
CCNC(=S)Nc1cccc(S(=O)(=O)Nc2ccccc2OC)c1,2%[57.5 µM]
CSc1nnnn1-c1ccc(Cl)cc1,-7%
CCCCC/C=C\C/C=C\C/C=C\C=C\C1CCCC(=O)O1 (stereo not drawn),4%
CCOC(=O)C1=C(O)C(=O)N(c2ccc(S(N)(=O)=O)cc2)C1c1ccc([N+](=O)[O-])cc1 (stereo not drawn),7%[57.5 µM]
CCc1sc(C(=O)Nc2ccccc2N2CCOCC2)cc1C,-4%
C#CCOCCOCCOCCNc1nc(N2CCN(C(=O)[C@H](C)n3cc(CCCN=C(N)N)nn3)CC2)nc(N2CCN(C(=O)[C@H](C)n3cc(CCCN=C(N)N)nn3)CC2)n1,-2%
COC(=O)c1ccc(C(NC(=O)OCc2ccccc2)/C(C)=C/[C@@H](C)C(=O)Nc2ccc(OC)cc2)cc1 (stereo partly drawn),2%
